Columns and labels:
Assay in all cases: DAPPL (digital affinity profiling via proximity ligation, sequencing); 10 mM Tris-HCl pH 7.5, 50 mM NaCl, 1 mM DTT, 4% glycerol, room temperature, 30 min; GST-TFs on glutathione beads, 16-mer random dsDNA library, 0.1% formaldehyde crosslink after washing; high values mean tight binding
FEV = molecular target: T1, FEV (Homo sapiens, UniProt Q99581 1-238); conditions: protein: recombinant; tags: N-terminal GST; dsDNA, one strand shown
T1 sequence: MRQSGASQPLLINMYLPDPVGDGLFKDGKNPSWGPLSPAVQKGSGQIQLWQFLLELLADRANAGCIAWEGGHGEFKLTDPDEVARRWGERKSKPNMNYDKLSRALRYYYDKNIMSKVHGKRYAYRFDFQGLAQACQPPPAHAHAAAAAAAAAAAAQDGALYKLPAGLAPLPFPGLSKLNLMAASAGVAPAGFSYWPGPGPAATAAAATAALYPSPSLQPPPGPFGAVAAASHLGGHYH
In short: (§1)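 GST fusions of human transcription factors were expressed in yeast and captured with glutathione beads. Once given DNA barcodes and pooled alongside a tag-only sample, they were incubated for 30 min at room temperature with 200 nmole of a random double-stranded 16-mer DNA library in Tris/NaCl/DTT/glycerol buffer, then washed, crosslinked (0.1% formaldehyde), proximity-ligated, PCR-amplified and sequenced on an Illumina NextSeq500. The binding signal of each hexamer is its read frequency for a factor divided by its frequency for the tag-only sample.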

ETV5 = ETV5 (Homo sapiens, UniProt P41161 1-510); conditions: protein: recombinant; tags: N-terminal GST; dsDNA, one strand shown
In short: as §1

HSF1 = HSF1 (Homo sapiens, UniProt Q00613 1-529); conditions: protein: recombinant; tags: N-terminal GST; chain copies: 3; dsDNA, one strand shown
In short: as §1

SPIC = molecular target: T2, SPIC (Homo sapiens, UniProt Q8N5J4 1-248); conditions: protein: recombinant; tags: N-terminal GST; dsDNA, one strand shown
T2 sequence: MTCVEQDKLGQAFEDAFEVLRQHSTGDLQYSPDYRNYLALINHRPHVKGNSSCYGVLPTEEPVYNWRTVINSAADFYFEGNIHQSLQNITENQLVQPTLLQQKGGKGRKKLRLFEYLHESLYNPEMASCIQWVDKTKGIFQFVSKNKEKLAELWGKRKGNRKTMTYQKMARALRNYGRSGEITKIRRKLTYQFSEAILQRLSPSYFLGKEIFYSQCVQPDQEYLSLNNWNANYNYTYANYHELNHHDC
In short: as §1

ELF4 = ELF4 (Homo sapiens, UniProt Q99607 1-663); conditions: protein: recombinant; tags: N-terminal GST; dsDNA, one strand shown
In short: as §1

ELK4 = molecular target: T3, ELK4 (Homo sapiens, UniProt P28324-2 1-405); conditions: protein: recombinant; tags: N-terminal GST; dsDNA, one strand shown
T3 sequence: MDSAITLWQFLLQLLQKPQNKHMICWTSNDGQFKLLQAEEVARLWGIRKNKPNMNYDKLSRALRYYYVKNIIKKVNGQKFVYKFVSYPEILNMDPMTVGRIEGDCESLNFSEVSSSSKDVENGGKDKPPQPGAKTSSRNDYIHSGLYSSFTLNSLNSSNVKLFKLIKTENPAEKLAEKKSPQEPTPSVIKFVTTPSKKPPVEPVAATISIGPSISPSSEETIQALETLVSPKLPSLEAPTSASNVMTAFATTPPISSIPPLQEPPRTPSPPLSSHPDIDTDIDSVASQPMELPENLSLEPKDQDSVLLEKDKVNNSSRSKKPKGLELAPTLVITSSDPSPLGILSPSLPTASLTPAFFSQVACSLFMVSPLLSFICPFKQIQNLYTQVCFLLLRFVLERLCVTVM
In short: as §1

ETV2 = molecular target: T4, ETV2 (Homo sapiens, UniProt O00321 1-342); conditions: protein: recombinant; tags: N-terminal GST; dsDNA, one strand shown
T4 sequence: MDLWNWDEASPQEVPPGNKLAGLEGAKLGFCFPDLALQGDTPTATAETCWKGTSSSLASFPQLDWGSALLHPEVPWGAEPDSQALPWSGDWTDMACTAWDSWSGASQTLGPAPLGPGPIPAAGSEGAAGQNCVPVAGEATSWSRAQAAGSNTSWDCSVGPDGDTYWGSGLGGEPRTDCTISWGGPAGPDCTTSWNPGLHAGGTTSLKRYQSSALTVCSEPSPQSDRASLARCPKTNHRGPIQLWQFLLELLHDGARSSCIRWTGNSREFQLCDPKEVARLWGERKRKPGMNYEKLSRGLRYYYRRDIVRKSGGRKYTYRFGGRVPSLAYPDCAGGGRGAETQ
In short: as §1

ELF3 = molecular target: T5, ELF3 (Homo sapiens, UniProt P78545 1-371); conditions: protein: recombinant; tags: N-terminal GST; dsDNA, one strand shown
T5 sequence: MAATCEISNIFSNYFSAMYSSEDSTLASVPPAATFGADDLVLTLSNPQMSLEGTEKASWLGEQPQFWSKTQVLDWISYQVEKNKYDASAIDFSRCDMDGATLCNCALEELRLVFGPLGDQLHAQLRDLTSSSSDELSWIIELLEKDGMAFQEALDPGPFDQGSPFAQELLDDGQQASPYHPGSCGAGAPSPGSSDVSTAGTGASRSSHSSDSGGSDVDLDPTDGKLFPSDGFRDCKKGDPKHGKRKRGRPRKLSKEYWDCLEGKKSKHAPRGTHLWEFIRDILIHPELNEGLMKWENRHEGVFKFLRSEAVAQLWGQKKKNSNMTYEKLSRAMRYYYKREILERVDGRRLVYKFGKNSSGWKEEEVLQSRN
In short: as §1

CRX = CRX (Homo sapiens, UniProt O43186 1-299); conditions: protein: recombinant; tags: N-terminal GST; dsDNA, one strand shown
In short: as §1

ETV1 = ETV1 (Homo sapiens, UniProt P50549 1-477); conditions: protein: recombinant; tags: N-terminal GST; dsDNA, one strand shown
In short: as §1

Chain of ELF4 (Q99607 whole entry): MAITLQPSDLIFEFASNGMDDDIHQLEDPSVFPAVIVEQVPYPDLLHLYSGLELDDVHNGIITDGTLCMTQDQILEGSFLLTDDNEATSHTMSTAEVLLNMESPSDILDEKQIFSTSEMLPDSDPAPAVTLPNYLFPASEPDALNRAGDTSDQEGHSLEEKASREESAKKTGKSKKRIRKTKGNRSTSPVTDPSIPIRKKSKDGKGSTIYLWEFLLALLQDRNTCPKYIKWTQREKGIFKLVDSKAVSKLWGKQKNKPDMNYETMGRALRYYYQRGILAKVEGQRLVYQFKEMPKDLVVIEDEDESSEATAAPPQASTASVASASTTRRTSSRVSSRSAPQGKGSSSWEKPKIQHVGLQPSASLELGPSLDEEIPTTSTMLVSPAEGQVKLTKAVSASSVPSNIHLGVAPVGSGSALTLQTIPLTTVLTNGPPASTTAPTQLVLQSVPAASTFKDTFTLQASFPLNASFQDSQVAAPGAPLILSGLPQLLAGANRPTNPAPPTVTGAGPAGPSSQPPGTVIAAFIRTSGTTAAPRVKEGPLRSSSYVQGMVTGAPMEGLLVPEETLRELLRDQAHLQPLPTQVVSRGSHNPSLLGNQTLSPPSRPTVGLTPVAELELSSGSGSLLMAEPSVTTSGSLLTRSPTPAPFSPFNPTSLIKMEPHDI
Chain of ETV1 (P50549 whole entry): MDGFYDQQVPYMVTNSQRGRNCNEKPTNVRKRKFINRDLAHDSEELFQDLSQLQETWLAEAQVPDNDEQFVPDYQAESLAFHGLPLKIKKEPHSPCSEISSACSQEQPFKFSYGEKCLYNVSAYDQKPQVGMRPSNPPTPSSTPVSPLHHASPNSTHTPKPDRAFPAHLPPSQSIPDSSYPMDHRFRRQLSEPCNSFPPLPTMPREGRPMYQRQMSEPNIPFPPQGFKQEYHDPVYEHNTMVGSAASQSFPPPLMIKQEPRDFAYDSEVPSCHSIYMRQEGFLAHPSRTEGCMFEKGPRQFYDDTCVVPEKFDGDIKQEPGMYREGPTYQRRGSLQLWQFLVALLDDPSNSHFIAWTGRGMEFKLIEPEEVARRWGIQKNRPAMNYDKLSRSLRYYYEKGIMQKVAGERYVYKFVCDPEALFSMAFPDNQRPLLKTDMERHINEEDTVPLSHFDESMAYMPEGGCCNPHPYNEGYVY
Chain of CRX (O43186 whole entry): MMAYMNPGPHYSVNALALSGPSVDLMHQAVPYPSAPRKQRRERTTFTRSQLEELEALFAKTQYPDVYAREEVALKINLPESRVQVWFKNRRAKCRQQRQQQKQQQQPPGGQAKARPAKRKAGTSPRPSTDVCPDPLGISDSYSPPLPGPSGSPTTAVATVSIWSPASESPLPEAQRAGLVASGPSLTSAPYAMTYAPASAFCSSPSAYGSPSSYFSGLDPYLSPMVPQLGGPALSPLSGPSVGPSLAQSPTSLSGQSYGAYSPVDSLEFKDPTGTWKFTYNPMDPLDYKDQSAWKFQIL
Chain of ETV5 (P41161 whole entry): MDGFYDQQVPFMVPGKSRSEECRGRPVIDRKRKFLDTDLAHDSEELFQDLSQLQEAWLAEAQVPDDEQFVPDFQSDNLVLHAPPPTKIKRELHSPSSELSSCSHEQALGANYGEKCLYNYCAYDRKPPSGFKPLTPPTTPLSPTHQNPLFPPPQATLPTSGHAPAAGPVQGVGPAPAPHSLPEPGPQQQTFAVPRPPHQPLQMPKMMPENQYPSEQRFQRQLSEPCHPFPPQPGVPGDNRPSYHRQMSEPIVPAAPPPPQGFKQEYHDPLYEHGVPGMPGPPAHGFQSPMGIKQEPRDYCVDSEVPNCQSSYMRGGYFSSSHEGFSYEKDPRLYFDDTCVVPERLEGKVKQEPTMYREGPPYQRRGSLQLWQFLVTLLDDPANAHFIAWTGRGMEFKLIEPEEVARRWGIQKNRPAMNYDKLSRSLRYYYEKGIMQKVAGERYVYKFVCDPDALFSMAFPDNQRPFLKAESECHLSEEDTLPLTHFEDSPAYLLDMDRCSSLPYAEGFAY
Chain of HSF1 (Q00613 whole entry): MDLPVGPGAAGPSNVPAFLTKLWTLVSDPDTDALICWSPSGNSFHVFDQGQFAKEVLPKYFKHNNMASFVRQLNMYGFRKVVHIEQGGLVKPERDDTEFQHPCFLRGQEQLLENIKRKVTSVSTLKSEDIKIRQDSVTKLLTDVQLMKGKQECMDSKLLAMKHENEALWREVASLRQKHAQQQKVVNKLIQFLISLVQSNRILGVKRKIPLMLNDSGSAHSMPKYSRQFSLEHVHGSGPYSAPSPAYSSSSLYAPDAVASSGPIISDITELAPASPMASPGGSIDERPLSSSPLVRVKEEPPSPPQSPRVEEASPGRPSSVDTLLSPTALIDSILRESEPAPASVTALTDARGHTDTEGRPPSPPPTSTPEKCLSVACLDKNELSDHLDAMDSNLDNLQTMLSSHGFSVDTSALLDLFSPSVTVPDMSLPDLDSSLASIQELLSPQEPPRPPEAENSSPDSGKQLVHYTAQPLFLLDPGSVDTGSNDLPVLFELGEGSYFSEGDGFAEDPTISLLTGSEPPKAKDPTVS

Sequence: TGCTCA
- binding signal (FEV): 1.39 fold enrichment (6-mer frequency, TF over GST control)
- binding signal (ETV5): 1.4 fold enrichment (6-mer frequency, TF over GST control)
- binding signal (HSF1): 1.12 fold enrichment (6-mer frequency, TF over GST control)
- binding signal (SPIC): 1.65 fold enrichment (6-mer frequency, TF over GST control)
- binding signal (ELF4): 1.28 fold enrichment (6-mer frequency, TF over GST control)
- binding signal (ELK4): 1.24 fold enrichment (6-mer frequency, TF over GST control)
- binding signal (ETV2): 1.42 fold enrichment (6-mer frequency, TF over GST control)
- binding signal (ELF3): 1.31 fold enrichment (6-mer frequency, TF over GST control)
- binding signal (CRX): 1.28 fold enrichment (6-mer frequency, TF over GST control)
- binding signal (ETV1): 1.34 fold enrichment (6-mer frequency, TF over GST control)

Reference: PMC7862700, “An all-to-all approach to the identification of sequence-specific readers for epigenetic DNA modifications on cytosine”
